According to PubChem BioAssay (Tox21):
Records with an inconclusive call do not appear. Entries that show only a call come without a potency. The source made the active and inactive calls. Unless noted, the call rests on the fitted dose curve; in most records, active means well fitted curve in the direction sought with a large enough effect in the repeat runs; inconclusive means weak or mixed curves; inactive means no such curve, though single readings can be large; an effect the other way counts as inactive or inconclusive.

Columns and labels:
[1] = qHTS assay for small molecules that induce genotoxicity in human embryonic kidney cells expressing luciferase-tagged ATAD5 (AID 651632); further: nearly all actives have a fitted effect of over 15% in size
In short: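 Cells were seeded at 2,000 per well, dosed with compound, and incubated 16 hr at 37C in 5% CO2. Luciferase activity was then quantified after a 30 min room-temperature incubation with Amplite.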

[2] = qHTS assay for small molecule agonists of the p53 signaling pathway - cell viability (AID 651633; calls by dose curve;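 further: p53RE-bla HCT reporter cells with a stable beta-lactamase p53 reporter; nearly all actives have a fitted effect of over 30% in size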)
In short: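 p53RE-bla cells were treated with compound for 16 hours at 37 C. Cytotoxicity was then measured as CellTiter-Glo luminescence after 30 min at room temperature.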

[3] = qHTS assay for small molecules that induce genotoxicity in human embryonic kidney cells expressing luciferase-tagged ATAD5 - cell viability (AID 651634; calls by dose curve; further: nearly all actives have a fitted effect of over 25% in size)
In short: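 Cells (HEK293T, luciferase-tagged ATAD5) are seeded at 2,000 per well, dosed with compound or DMSO vehicle, and incubated 15.5 hr at 37C and 5% CO2. CellTiter-Fluor is added for 30 min before fluorescence is measured.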

[4] = qHTS assay for small molecule disruptors of the mitochondrial membrane potential - cell viability (AID 720634; calls by dose curve;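 further: human HepG2 liver cancer cells; nearly all actives have a fitted effect of over 20% in size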)
In short: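 Cytotoxicity was measured by ATP quantitation in HepG2 wells that had first been treated with compound for 1 hr and stained with m-MPI dye; CellTiter-Glo incubation was 30 min at room temperature.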

[5] = qHTS assay to test for compound auto fluorescence at 590 nm (red) in HepG2 cells (AID 720674)
In short: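 Fluorescence at 590 nm emission following 540 nm excitation was recorded from HepG2 wells one hour after compound transfer, with DMSO-only wells as vehicle and Rose Bengal sodium equivalency as the scale.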

[6] = qHTS assay to test for compound auto fluorescence at 535 nm (green) in HepG2 cells (AID 720675)
[7] = qHTS assay to test for compound auto fluorescence at 460 nm (blue) in HEK293 cells (AID 720678)
In short: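 Intrinsic compound fluorescence is recorded in live HEK293 cultures after overnight incubation at 37C, 5% CO2, using excitation 405 nm and emission 460 nm. Values are referenced to triamterene.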

[8] = qHTS assay to test for compound auto fluorescence at 590 nm (red) in HEK293 cells (AID 720679)
In short: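 Red autofluorescence, HEK293 cells: 2,000 cells/well; attach 4-5 hr 37C; add 23 nL cpd or DMSO; incubate o/n 37C 5% CO2; read Ex540/Em590; Rose Bengal sodium reference.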

[9] = qHTS assay to test for compound auto fluorescence at 460 nm (blue) in HEK293 cell free culture (AID 720681)
In short: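 Compounds were added to cell-free DMEM with 10% FBS and fluorescence read directly. The blue channel used 405 nm excitation and 460 nm emission, with triamterene as the reference fluorophore.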

[10] = qHTS assay to test for compound auto fluorescence at 535 nm (green) in HEK293 cell free culture (AID 720682)
In short: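 Compounds were pin-transferred into cell-free DMEM with 10% FBS, and green fluorescence was read at excitation 485 nm and emission 535 nm. Intensities were expressed as fluorescein-equivalent values.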

[11] = qHTS assay to test for compound auto fluorescence at 590 nm (red) in HEK293 cell free culture (AID 720683)
In short: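 Cell-free wells of DMEM with 10% FBS received compound, and intrinsic fluorescence was read at excitation/emission 540/590 nm. Values expressed as equivalence to Rose Bengal sodium.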

[12] = qHTS assay to test for compound auto fluorescence at 590 nm (red) in HepG2 cell free culture (AID 720684)
In short: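 Auto fluorescence equivalency versus Rose Bengal sodium, red channel Ex/Em 540/590 nm; compounds in cell-free MEM/10% FBS; DMSO vehicle control.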

[13] = qHTS assay to test for compound auto fluorescence at 460 nm (blue) in HepG2 cell free culture (AID 720685)
In short: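 Cell-free plates of MEM plus 10% FBS received 23 nL compound or DMSO vehicle; blue-channel (405/460 nm) intensity scored against triamterene as reference fluorophore.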

[14] = qHTS assay to test for compound auto fluorescence at 535 nm (green) in HepG2 cell free culture (AID 720686)
[15] = qHTS assay to test for compound auto fluorescence at 460 nm (blue) in HepG2 cells (AID 720687)
In short: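 HepG2 cells in MEM with 10% FBS, attached overnight at 37 C, were exposed to compound or DMSO for 1 hr at 37 C, 5% CO2. Blue fluorescence was read at 405/460 nm, with triamterene as reference fluorophore.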

[16] = molecular target: Glucocorticoid receptor (Homo sapiens) (UniProt P04150); experiment: qHTS assay to identify small molecule agonists of the glucocorticoid receptor (GR) signaling pathway (AID 720691; active means well fitted activation curve with a large enough effect in the signal ratio in the repeat runs, not every such curve was filed as active; the % refers to the signal ratio); conditions: GR-bla HeLa, beta-lactamase reporter ratio, 18 h; activation: at 62.4 µM (top of the series)
Glucocorticoid receptor (Homo sapiens), sequence (P04150 whole entry, looked up): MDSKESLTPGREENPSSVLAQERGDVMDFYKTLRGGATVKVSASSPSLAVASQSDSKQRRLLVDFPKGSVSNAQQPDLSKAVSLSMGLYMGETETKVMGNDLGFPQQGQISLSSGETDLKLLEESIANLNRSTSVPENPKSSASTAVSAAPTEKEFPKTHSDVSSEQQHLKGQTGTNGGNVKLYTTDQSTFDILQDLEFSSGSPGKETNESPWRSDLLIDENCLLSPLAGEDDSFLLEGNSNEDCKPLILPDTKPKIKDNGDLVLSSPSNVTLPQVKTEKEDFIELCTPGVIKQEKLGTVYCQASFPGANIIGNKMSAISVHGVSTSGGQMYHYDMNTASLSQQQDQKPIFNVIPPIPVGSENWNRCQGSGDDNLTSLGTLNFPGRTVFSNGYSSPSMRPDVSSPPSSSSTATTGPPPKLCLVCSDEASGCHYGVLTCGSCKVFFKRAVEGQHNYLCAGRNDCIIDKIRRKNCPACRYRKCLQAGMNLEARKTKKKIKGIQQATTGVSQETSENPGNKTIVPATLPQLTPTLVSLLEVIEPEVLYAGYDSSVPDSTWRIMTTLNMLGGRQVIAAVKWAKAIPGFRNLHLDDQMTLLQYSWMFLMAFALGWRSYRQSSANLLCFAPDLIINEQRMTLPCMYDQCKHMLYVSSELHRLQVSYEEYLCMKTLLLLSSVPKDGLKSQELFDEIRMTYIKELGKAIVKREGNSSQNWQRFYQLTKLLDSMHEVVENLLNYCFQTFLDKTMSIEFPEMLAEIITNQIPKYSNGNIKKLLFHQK
In short: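 Steps: seed GR-bla HeLa cells, incubate 4 h at 37 C/5% CO2; pin-transfer DMSO-dissolved compounds; incubate 18 h at 37 C; add LiveBLAzer B/G FRET substrate; after 2 h at room temperature, measure fluorescence.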

[17] = qHTS assay to test for compound auto fluorescence at 535 nm (green) in HEK293 cells (AID 720680)
[18] = molecular target: Glucocorticoid receptor (Homo sapiens) (UniProt P04150); experiment: qHTS assay to identify small molecule antagonists of the glucocorticoid receptor (GR) signaling pathway (AID 720692; active means well fitted inhibition curve with a large enough effect in the signal ratio in the repeat runs, not every such curve was filed as active; the % refers to the signal ratio; further: potency means the concentration at half of the fitted maximal effect)
In short: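 Antagonism was scored as loss of dexamethasone-driven (5 nM final) reporter signal in HeLa cells bearing a glucocorticoid response element–beta-lactamase construct, after 18 h compound exposure at 37 C and 2 h FRET substrate loading.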

Compound	Potency [1]	Potency [2]	Potency [3]	Potency [4]	Potency [5]	Potency [6]	Potency [7]	Potency [8]	Potency [9]	Potency [10]	Potency [11]	Potency [12]	outcome [13]	Potency [14]	outcome [15]	Potency [16]	Potency [17]	Potency [18]
CCCCCCCCCCCCCCCCCC(=O)[O][Al]	inactive	inactive	inactive	inactive	inactive	inactive	inactive	inactive	inactive	inactive	inactive	inactive	inactive	inactive	inactive	inactive	–	–
CCCC(=O)O[C@]1(C(=O)COC(=O)CC)[C@@H](C)C[C@H]2[C@@H]3CCC4=CC(=O)C=C[C@]4(C)[C@@]3(F)[C@@H](O)C[C@@]21C	inactive	inactive	inactive	inactive	inactive	inactive	inactive	inactive	–	inactive	inactive	–	inactive	inactive	inactive	–	inactive	–
Cc1ncc(COP(=O)(O)O)c(CN)c1O	inactive	inactive	inactive	–	inactive	inactive	inactive	inactive	inactive	inactive	inactive	–	inactive	inactive	inactive	inactive	inactive	inactive
CC(C)(C)NCC(O)c1ccc(O)c(CO)n1 (stereo not drawn)	inactive	inactive	–	inactive	inactive	inactive	inactive	inactive	inactive	inactive	inactive	inactive	inactive	inactive	inactive	inactive	inactive	inactive
Nc1ncnc2c1ncn2CCOCP(=O)(O)O	inactive	inactive	–	inactive	inactive	inactive	inactive	inactive	inactive	inactive	inactive	inactive	inactive	inactive	inactive	inactive	inactive	inactive
C=C[C@]1(C)C[C@@H](OC(=O)CSC(C)(C)CNC(=O)[C@H](N)C(C)C)[C@]2(C)[C@H](C)CC[C@]3(CCC(=O)[C@H]32)[C@@H](C)[C@@H]1O	inactive	inactive	–	inactive	inactive	inactive	inactive	inactive	–	inactive	inactive	inactive	inactive	inactive	inactive	inactive	inactive	inactive
C[C@]12CC[C@@H]3c4ccc(OC(=O)c5ccccc5)cc4CC[C@H]3[C@@H]1CC[C@@H]2O	inactive	inactive	–	inactive	inactive	inactive	inactive	inactive	inactive	inactive	inactive	inactive	inactive	inactive	inactive	inactive	inactive	6.01 µM (active)
